# In PubChem BioAssay (Tox21):
# Unmarked numbers belong to inactive results. Active and inactive are the calls of the source. Calls come from the whole dose curve; as a rule, active = well fitted curve in the direction sought with a large enough effect in the repeat runs; inconclusive = weak or mixed curves; inactive = flat fitted curve, though single readings scatter.
# Experiment: qHTS assay to test for compound auto fluorescence at 460 nm (blue) in HepG2 cells (AID 720687)
# Settings: autofluorescence 405/460 nm, 1 h; series mostly up to 91.3 µM
# From the text: U.S. Tox21 Program National Center for Advancing Translational Sciences [NCATS] NIH Chemical Genomics Center [NCGC] U.S. Environmental Protection Agency [EPA] National Institutes of Environmental Health Sciences [NIEHS] National Toxicology Program [NTP] U.S. Food and Drug Administration [FDA] Tox21 Assay Overview: Compound auto fluorescence often interferes with screening of the compound library against various biological targets and signaling pathways. Some of these compounds may have fluorophoric properties. Such properties may interfere with the assay outputs resulting in false positives and/or negatives. To decrease such complications and ensure the compound activities are relevant in terms of biological response, the Tox21 10K compound library was screened for auto fluorescence. From the fluorophores used as reporter signals in our screening assays, the auto fluorescence equivalencies of compounds against three fluorophores have been evaluated: Triamterene, Fluorescein and Rose Bengal sodium for blue, green and red fluorescence, respectively. The fluorescence intensities were measured using Excitation/Emission wavelengths at 405/460nm, 485/535nm and 540/590nm for blue, green and red labels, respectively. This assay includes the blue fluorescence data.
# Tox21 Assay Protocol Summary: 2,000 HepG2 cells in 5 uL of culture medium (MEM containing 10% FBS) per well were dispensed into black wall/clear bottom 1536-well plates using a Multidrop Combi Dispenser (ThermoFisher Scientific, Waltham, MA). The assay plates were incubated overnight at 37 C to allow cell attachment to the well bottom, followed by the transfer of 23 nL compound or DMSO vehicle by a pintool work station (Kalypsys , San Diego, CA). After the assay plates were incubated for 1 hr at 37 C and 5% CO2, fluorescence intensities in the assay plates were measured by an Envision (PerkinElmer, Shelton, CT) plate reader using three labels for measuring blue, green and red fluorescence at […] 460, 535 and 590 nm respectively.
# % is set by controls: 0 for no effect and ±100 for the full control effect.
SMILES,outcome,"fluorescence, % of fluorescent control"
CC[N+](CC)(CC)CCOc1cccc(OCC[N+](CC)(CC)CC)c1OCC[N+](CC)(CC)CC,inactive,
C=CC(=O)OCCCl,inactive,
CN(C)C(=O)Oc1ccc[n+](C)c1,inactive,
COc1ccccc1OCC1CNC(=O)O1 (stereo not given),inactive,
Cc1c(N)c(=O)n(-c2ccccc2)n1C,,-0.0556% [at 18.6 µM]
CC1=CC(=O)[C@H]2C[C@@H]1C2(C)C,inactive,
CCOC(=O)C1=NOC(c2ccccc2)(c2ccccc2)C1,inactive,
C=COC(=O)C(C)(CC)CCC(C)C (stereo not given),inactive,
N[C@H](C(=O)O)[C@@H](O)c1ccc(O)c(O)c1,inactive,
CCC(=O)OCc1ccccc1,inactive,
CC(=O)c1ccc2ccccc2c1,inactive,
CC(C)COC(=O)c1ccc(N)cc1,inactive,
CC(CO)(CO)[N+](=O)[O-],inactive,
CC1=CCC(O)(C(C)C)CC1 (stereo not given),inactive,
Cc1cccc(C)c1NC(=O)CC12CCCN1CCC2,inactive,
CC(C)C(=O)OC(=O)C(C)C,inactive,
Clc1cc(Cl)cc(Cl)c1,inactive,
CCCc1ncc(C[n+]2ccccc2C)c(N)n1,,-0.0148% [at 18.6 µM]
Cc1ccc(C(=O)Nc2ccc(S(=O)(=O)O)c3cc(S(=O)(=O)O)cc(S(=O)(=O)O)c23)cc1NC(=O)c1cccc(NC(=O)Nc2cccc(C(=O)Nc3cc(C(=O)Nc4ccc(S(=O)(=O)O)c5cc(S(=O)(=O)O)cc(S(=O)(=O)O)c45)ccc3C)c2)c1,inactive,
CN1CC(=O)N/C1=N/C(=O)Nc1cccc(Cl)c1,inactive,

SMILES,outcome,"fluorescence, % of fluorescent control"
CO[C@@]1(NC(=O)C(C(=O)O)c2ccc(O)cc2)C(=O)N2C(C(=O)O)=C(CSc3nnnn3C)CO[C@@H]21 (stereo not given in full),,0.208% [at 18.6 µM]
CC(C)(CCC(=O)O)C(=O)O,inactive,
O=C(O)CNC(=O)c1ccccc1,inactive,
[K+],inactive,
O=C(c1ccccc1O)c1ccccc1O,inactive,
CCOC(=O)OC(C)OC1=C(C(=O)Nc2ccccn2)N(C)S(=O)(=O)c2ccccc21 (stereo not given),inactive,
CN1[C@@H]2CC[C@H]1CC(OC(=O)C(O)c1ccccc1)C2 (stereo not given in full),inactive,
NC(CCC(=O)O)C(=O)O (stereo not given),inactive,
Cc1ccc(-c2ncc(Cl)cc2-c2ccc(S(C)(=O)=O)cc2)cn1,inactive,
COC(=O)Nc1ccc(Cl)c(Cl)c1,inactive,
CCCC[N+](C)(CCCC)CCCC,inactive,
CCCCCCCCN1CCCC1=O,inactive,
C[N+]1(C)[C@@H]2CC(OC(=O)[C@H](CO)c3ccccc3)C[C@H]1[C@@H]1O[C@@H]12 (stereo not given in full),inactive,
NS(=O)(=O)Cc1noc2ccccc12,inactive,
Clc1cc(Cl)c(Cl)nc1Cl,inactive,
O=C(O)c1cc(C(=O)O)cc(C(=O)O)c1,inactive,
CCOC(=O)COC(=O)c1ccccc1C(=O)OCC,inactive,
CCCCCCCCCC[N+](C)(C)[O-],inactive,
C=C(C)C(=O)OCCOCCOCCOCCOC(=O)C(=C)C,inactive,
c1ccc(Cc2ccccc2)cc1,inactive,
